The results in this text go back to PubChem BioAssay.

A short description of the assay: probe aEGFR binding to arrayed compounds – biochemical, biotinylated probe, 635/667 nm fluorescence, primary screen (AID 1097).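 Further: probe is a biotinylated anti-EGFR antibody binding compounds printed on slides; score combines fluorescence near 667 nm and signal to noise of each spot.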 The settings on record: small-molecule microarray, higher = more signal.
Molecule `C[n+]1ccc(CCCO)cc1` came in with a composite z-score of 0.0455.

`CCCC[C@@H]1C[C@H]1[C@@H](NC(=O)c1ccccc1)c1ccc(Cl)cc1`: the composite z-score is -0.421.

For the molecule `C=C(CCCC)/C(=C/C[C@@H](OC(C)=O)c1ccc(CO)o1)c1cc(C(=O)OC)ccc1OC`, the composite z-score was determined as 0.021.

As for `CC(C)OC(=O)CC(=O)CC(O)c1cccc(C#N)c1` (stereo not drawn), the composite z-score stood at 0.0201.

For the molecule `COC(=O)[C@@]1(Cc2ccccc2)[C@H]2c3cc(C(=O)N4CCCC4)[nH]c3C[C@H]2CN1C(=O)c1ccccc1`, the composite z-score is -0.122.

In the case of `COc1c(C)cc(-c2cc3c(c(-c4ccccc4)n2)[Si](C(C)C)(C(C)C)OC3)cc1C`, the composite z-score is -0.0262.

For `C=CC[C@@]1(C(=O)N2CCCCC2)N=C(c2ccc(OCCCO)cc2)O[C@@H]1c1ccccc1`, the composite z-score was determined as 0.0222.

`CN(C)CCCNC(=O)[C@@H]1c2ccccc2C(=O)N(Cc2ccc(OC(F)(F)F)cc2)[C@H]1c1ccc(CO)cc1` came in with a composite z-score of -0.171.
